Values quoted from earlier work in PubChem BioAssay AID977610.
Hit rate of the full screen: of about 3,600 compounds, about 3,600 (100%) were called active. The limit is not given here; nearly all actives have Ki up to about 18000 µM. So high a share suggests a set chosen from earlier hits. This is one part of the list. Starred links: 1 amine or outer side, 2 acyl side, 3 side chain; linkers in the order of their positions; H or OH if unused. Positions of bridges follow the written chain, without caps; N, C: chain ends. Square brackets hold non-standard residues; d marks the D form. Residues, ends and D or L forms follow the SMILES beside them. Peptide text beside a SMILES is read from it. X1 = C(CS[*:2])CN(CCCS[*:3])[*:1]

Assay: PubChem AID 977610
Details: PDB protein-ligand complexes, literature Ki

Compound: CNC(=O)CN[C@@H](C(=O)N1CC[C@H]1C(=O)NCc1ccc(C(N)N)cc1)C1CCCCC1
- Ki (protein: THROMBIN, PDB entry 4ban): 0.00243 µM (active)

Compound: CC[C@H](C)[C@H](NC(C)=O)C(=O)N[C@@H](Cc1ccc(O)cc1)C(=O)N[C@@H](Cc1ccc(O)cc1)[P+](O)(O)O
- Ki (protein: Human angiotenisn converting enzyme N-domain, PDB entry 4bzs): 0.075 µM (active)

Compound: O=C(N[C@@H](Cc1ccccc1)[P+](O)(O)C[C@H](Cc1cc(-c2ccccc2)no1)C(=O)N[C@@H](Cc1ccc(O)cc1)C(=O)O)OCc1ccccc1
- Ki (protein: ANGIOTENSIN-CONVERTING ENZYME, PDB entry 4ca8): 0.21 µM (active)

Compound: O=C(N[C@@H](Cc1ccccc1)[P+](O)(O)C[C@@H](Cc1cc(-c2ccccc2)no1)C(=O)N[C@@H](Cc1ccc(O)cc1)C(=O)O)OCc1ccccc1
- Ki (protein: ANGIOTENSIN-CONVERTING ENZYME N-DOMAIN, PDB entry 4ca6): 0.18 µM (active)
- Ki (protein: ANGIOTENSIN-CONVERTING ENZYME, PDB entry 4ca5): 0.00041 µM (active)
- Ki (protein: ANGIOTENSIN-CONVERTING ENZYME, PDB entry 4ca7): 0.044 µM (active)

Compound: CC(C)C[C@H](NC(=O)[C@@H]1CSS[C@H]2CSSC[C@H](NC(=O)CNC(=O)[C@H](CCCN=C(N)N)NC(=O)CNC(=O)[C@H](CC(C)C)NC(=O)[C@H](C)NC(=O)[C@@H](NC(=O)CN)C2)C(=O)N[C@@H](CCC(=O)O)C(=O)N[C@@H](CC(N)=O)C(=O)N[C@@H](Cc2cnc[nH]2)C(=O)N[C@@H](CCCN=C(N)N)C(=O)N1)C(N)=O
- Ki (protein: Urokinase-type plasminogen activator, PDB entry 4os4): 13.6 µM (active)

Compound: CC(C)C[C@H](NC(=O)[C@@H]1CSSCCCN2CCCSSC[C@H](NC(=O)CNC(=O)[C@H](CCCN=C(N)N)NC(=O)CNC(=O)[C@H](CC(C)C)NC(=O)[C@H](C)NC(=O)[C@@H](NC(=O)CN)CC2=O)C(=O)N[C@@H](CCC(=O)O)C(=O)N[C@@H](CC(N)=O)C(=O)N[C@@H](Cc2cnc[nH]2)C(=O)N[C@@H](CCCN=C(N)N)C(=O)N1)C(N)=O (H-GDALGRGCENHRCL-NH2; linker 2-8-13 via X1)
- Ki (protein: Urokinase-type plasminogen activator, PDB entry 4os7): 24 µM (active)

Compound: CC(C)C[C@H](NC(=O)[C@@H]1CSS[C@@H]2CSSC[C@H](NC(=O)CNC(=O)[C@H](CCCN=C(N)N)NC(=O)CNC(=O)[C@H](CC(C)C)NC(=O)[C@H](C)NC(=O)[C@@H](NC(=O)CN)C2)C(=O)N[C@@H](CCC(=O)O)C(=O)N[C@@H](CC(N)=O)C(=O)N[C@@H](Cc2cnc[nH]2)C(=O)N[C@@H](CCCN=C(N)N)C(=O)N1)C(N)=O
- Ki (protein: Urokinase-type plasminogen activator, PDB entry 4os1): 2.5 µM (active)

Compound: CC(C)C[C@H](NC(=O)[C@@H]1CSSC[C@H]2C[C@H](NC(=O)CN)C(=O)N[C@@H](C)C(=O)N[C@@H](CC(C)C)C(=O)NCC(=O)N[C@@H](CCCN=C(N)N)C(=O)NCC(=O)N[C@@H](CSS2)C(=O)N[C@@H](CCC(=O)O)C(=O)N[C@@H](CC(N)=O)C(=O)N[C@@H](Cc2cnc[nH]2)C(=O)N[C@@H](CCCN=C(N)N)C(=O)N1)C(N)=O
- Ki (protein: Urokinase-type plasminogen activator, PDB entry 4os5): 23.7 µM (active)

Compound: C[C@@H](N)C(=O)N[C@H](C)C(=O)O (H-[dA]-[dA]-OH)
- Ki (protein: vancomycin resistance D,D-dipeptidase/D,D-pentapeptidase VanXYc D59S mutant, PDB entry 4oak): 59.7 µM (active)

Compound: O=c1[nH]c(=O)n([C@@H]2O[C@H](CO[P+](O)(O)O[P+](O)(O)O[C@H]3O[C@H](CO)[C@H](O)[C@H](O)[C@H]3O)[C@@H](O)[C@H]2O)cc1-c1ccccc1
- Ki (protein: Histo-blood group ABO system transferase, PDB entry 3v0l): 3 µM (active)

Compound: O=c1[nH]c(=O)n([C@@H]2O[C@H](CO[P+](O)(O)O[P+](O)(O)O)[C@@H](O)[C@H]2O)cc1-c1ccc(CO)s1
- Ki (protein: Histo-blood group ABO system transferase, PDB entry 3v0p): 0.53 µM (active)

Compound: N[C@](CF)(Cc1c[nH]c2ccccc12)C(=O)O
- Ki (protein: Pyridoxal-dependent decarboxylase domain protein RUMGNA-01526, PDB entry 4obv): 178000 µM (active)

Compound: CN(C)CCOc1cccc(-c2ccc(Cl)cc2)c1CN1CCN(c2ccc(C(=O)NS(=O)(=O)c3ccc(NCC4CCOCC4)c([N+](=O)[O-])c3)c(Oc3ccc4[nH]ccc4c3)c2)CC1
- Ki (protein: Apoptosis regulator Bcl-2, PDB entry 4lxe): 0.0001 µM (active)
- Ki (protein: Apoptosis regulator Bcl-2, PDB entry 4man): 1e-05 µM (active)

Compound: CN1C(=O)[C@@](CCC2CCCCC2)(C[C@H]2CCC[C@@H](Nc3ccc4ccccc4n3)C2)N=C1N
- Ki (protein: Beta-secretase 1 BACE 1, PDB entry 4r95): 0.014 µM (active)

Compound: COc1ccc(-c2cc(Oc3cc(C)cc(OC)c3)cc(C)n2)cc1
- Ki (protein: Macrophage migration inhibitory factor-like protein MIF, PDB entry 4p7s): 0.038 µM (active)

Compound: Cc1cc(Oc2cccc(O)c2)cc(-c2ccccc2)n1
- Ki (protein: Macrophage migration inhibitory factor-like protein MIF, PDB entry 4p7m): 0.039 µM (active)

Compound: COc1cc(O)c2c(c1)/C=C/C[C@H](O)[C@H](O)C(O)CCC[C@H](C)OC2=O (stereo not given in full)
- Ki (protein: Tak1-Tab1 fusion protein, PDB entry 4gs6): 0.071 µM (active)

Compound: Cc1ncc(CO[P+](O)(O)O)c(CNc2co[nH]c2=O)c1O
- Ki (protein: methionine gamma-lyase MGL, PDB entry 4oma): 68 µM (active)

Compound: CCCN1CCC(c2nc3c(C(N)=O)cccc3[nH]2)CC1
- Ki (protein: Poly [ADP-ribose] polymerase 1, PARP-1, PDB entry 2rcw): 0.008 µM (active)

Compound: O=C(O)Cc1nn(Cc2nc3cc(C(F)(F)F)ccc3s2)c(=O)c2ccccc12
- Ki (protein: Lactoylglutathione lyase, PDB entry 4kyh): 1.2 µM (active)

Compound: CC1(C)CCC(c2ccc(Cl)cc2)=C(CN2CCN(c3ccc(C(=O)NS(=O)(=O)c4ccc(N[C@H](CCN5CCOCC5)CSc5ccccc5)c(S(=O)(=O)C(F)(F)F)c4)cc3)CC2)C1
- Ki (protein: Apoptosis regulator Bcl-2, PDB entry 4lvt): 4.4e-05 µM (active)

Compound: O=C(NS(=O)(=O)c1ccc(NC2CCOCC2)c([N+](=O)[O-])c1)c1ccc(N2CCN(CC3=C(c4ccc(Cl)cc4)CCOC3)CC2)cc1
- Ki (protein: Apoptosis regulator Bcl-2, PDB entry 4lxd): 0.059 µM (active)
